Experimental data from PubChem BioAssay AID485317 (Broad Institute, 2010).
In all, about 290,000 compounds went through this assay and about 11,000 (3.8%) were called active.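 Rule for the calls: active = mean replicate inhibition above about 79%, with every replicate also reaching it (limit read from the data); inconclusive = only one of the two criteria met; inactive = mean below limit and not every replicate reaching it.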 The entries come from a sample that favours actives as a whole.

What follows are compounds tested against FAD-linked sulfhydryl oxidase ALR (Homo sapiens) (UniProt P55789) (assay: ALR-catalysed DTT oxidation blockers – biochemical, H2O2 detection, HRP-luminol luminescence, single point, primary screen (AID 485317)). Settings: purified ALR, hits give high values, concentration not given here.
Chain of FAD-linked sulfhydryl oxidase ALR (Homo sapiens) (P55789 whole entry, looked up): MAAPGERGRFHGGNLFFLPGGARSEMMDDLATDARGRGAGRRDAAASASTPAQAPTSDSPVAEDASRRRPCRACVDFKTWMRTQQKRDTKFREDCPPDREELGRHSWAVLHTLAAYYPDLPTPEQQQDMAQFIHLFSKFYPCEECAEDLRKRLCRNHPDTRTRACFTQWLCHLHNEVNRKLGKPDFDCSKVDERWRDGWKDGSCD

inhibition, active:
Cc1ccc(S(=O)(=O)Nc2nc(C)cc(N/N=C/c3ccc(O)cc3)n2)cc1 98.5%
Cc1ccc(SC(CC(=O)c2ccc(C(C)(C)C)cc2)C(=O)O)cc1 (configuration not stated) 97.7%
CCCCNC(=O)N(O)C1N(/N=C/c2ccc(N(C)C)cc2)C(=S)SC1(C)C (configuration not stated) 98.8%
C=CCNC(=S)N1CCc2[nH]c3ccccc3c2C1 98.3%
O=C(c1cc(-c2ccc(O)cc2)on1)N1CCOCC1 99%
O=C(c1cccs1)N1CCC(c2nc3ccccc3s2)CC1 98.7%
COCCNC(=O)CN1C(=O)CSc2ncccc21 95.3%

inhibition, inactive:
O=C(Nc1cccc(-c2nc3ccccc3[nH]2)c1)c1ccc(C(=O)Nc2cccc(-c3nc4ccccc4[nH]3)c2)cc1 -5.21%
C=CCC1=C/C(=C\c2c(N)n3nc(CC(=O)N4CCOCC4)sc3nc2=O)C=C(OC)C1=O 54.3%
C[C@@H]1NC(=O)[C@@]2(C)[C@@H](c3ccccc3)[C@H]3COc4ccccc4[C@@H]3N2C1=O 0.598%
CC1=NN(c2ccc(Cl)c(C(=O)O)c2)C(=O)/C1=C/c1ccc(-c2ccccc2[N+](=O)[O-])o1 71.4%
Cn1c(SCC(=O)N2CCOCC2)nnc1-c1ccc(NC(=O)c2ccccc2F)cc1 -5.97%
O=C(CNC(=O)C12CC3CC(CC(C3)C1)C2)OCC(=O)N1CCCCC1 -2.51%
Nc1c(-c2ccccc2)nnn1Cc1ccccc1 -6.35%
Cc1cc(=O)oc2c(C)c(OC(C)C(=O)NC3CCN(Cc4ccccc4)CC3)ccc12 (configuration not stated) 2.88%
CSc1ccccc1NC(=O)C(C)N1C(=O)c2ccccc2S1(=O)=O (configuration not stated) -4.05%
COc1ccc(NS(=O)(=O)c2ccc(NC(C)=O)cc2)cc1OC -18.8%
CC(=O)Nc1ccc(NC(=O)C(C)OC(=O)C2CC(=O)N(CCc3ccccc3)C2)cc1 (configuration not stated) -1.82%
COc1cc(/C=C2\Oc3ccc(C#Cc4ccc(O)cc4)cc3C2=O)cc(OC)c1 4.14%
COc1ccc(NC(=O)CSc2nnc(C3CC3)n2C)cc1S(=O)(=O)N1CCCCC1 -0.755%
COc1cc(/C=C/C(=O)OCC(=O)c2ccccc2)cc(OC)c1OC 3.07%
O=C(COC(=O)c1cccnc1Cl)NC(=O)NC1CCCCC1 -0.213%
Cc1cc(O)c(C2(O)C(=O)Nc3ccccc32)cc1C (configuration not stated) 16.1%
COc1ccc(S(=O)(=O)Nc2cc(C)on2)cc1NC(C)=O -7.72%
CCOC(=O)c1sc(N)c(C#N)c1COC(=O)C1=COCCO1 -1.4%
O=C(CN1CCN(c2ccccc2O)CC1)NC(=O)NCc1ccccc1 13.1%
CC(C)(C)Cc1nnc(NC(=O)c2cc(-c3ccccc3)nc3ccccc23)s1 3.63%
